Laboratory results taken from article PMC7862700, “An all-to-all approach to the identification of sequence-specific readers for epigenetic DNA modifications on cytosine”.

How the values were obtained:
Assay in all cases: DAPPL (digital affinity profiling via proximity ligation, sequencing); 10 mM Tris-HCl pH 7.5, 50 mM NaCl, 1 mM DTT, 4% glycerol, room temperature, 30 min; GST-TFs on glutathione beads, 16-mer random dsDNA library, 0.1% formaldehyde crosslink after washing; high values mean tight binding
FLI1 = target: T1, FLI1 (Homo sapiens, UniProt Q01543 1-452); conditions: protein: recombinant; tags: N-terminal GST; dsDNA, one strand shown
T1 sequence: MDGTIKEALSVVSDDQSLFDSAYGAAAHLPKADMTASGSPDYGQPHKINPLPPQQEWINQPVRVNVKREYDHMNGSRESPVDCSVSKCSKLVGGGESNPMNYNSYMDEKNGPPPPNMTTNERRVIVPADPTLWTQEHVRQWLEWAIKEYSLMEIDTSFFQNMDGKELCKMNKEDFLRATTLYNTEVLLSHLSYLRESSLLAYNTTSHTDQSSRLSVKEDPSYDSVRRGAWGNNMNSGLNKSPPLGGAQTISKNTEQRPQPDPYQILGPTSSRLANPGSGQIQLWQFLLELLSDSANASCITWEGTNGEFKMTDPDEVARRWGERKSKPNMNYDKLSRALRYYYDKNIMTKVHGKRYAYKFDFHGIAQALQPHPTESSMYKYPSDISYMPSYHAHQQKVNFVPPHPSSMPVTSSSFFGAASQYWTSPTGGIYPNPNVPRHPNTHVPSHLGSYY
Method in brief: (§1)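 After expression in yeast as GST fusions, human transcription factors were bound to glutathione beads, DNA-barcoded and mixed with a tag-only sample. The pools were incubated with 200 nmole of a 16-mer random double-stranded DNA library in Tris/NaCl/DTT/glycerol buffer (30 min, room temperature), washed and crosslinked with 0.1% formaldehyde. Proximity ligation with BsaI/T4 ligase ran for 1 h at 37 °C, before PCR amplification and sequencing on an Illumina NextSeq500. Binding signal is a hexamer's read frequency for a factor divided by its frequency for the tag-only sample.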

ELK1 = target: T2, ELK1 (Homo sapiens, UniProt P19419 1-428); conditions: protein: recombinant; tags: N-terminal GST; dsDNA, one strand shown
T2 sequence: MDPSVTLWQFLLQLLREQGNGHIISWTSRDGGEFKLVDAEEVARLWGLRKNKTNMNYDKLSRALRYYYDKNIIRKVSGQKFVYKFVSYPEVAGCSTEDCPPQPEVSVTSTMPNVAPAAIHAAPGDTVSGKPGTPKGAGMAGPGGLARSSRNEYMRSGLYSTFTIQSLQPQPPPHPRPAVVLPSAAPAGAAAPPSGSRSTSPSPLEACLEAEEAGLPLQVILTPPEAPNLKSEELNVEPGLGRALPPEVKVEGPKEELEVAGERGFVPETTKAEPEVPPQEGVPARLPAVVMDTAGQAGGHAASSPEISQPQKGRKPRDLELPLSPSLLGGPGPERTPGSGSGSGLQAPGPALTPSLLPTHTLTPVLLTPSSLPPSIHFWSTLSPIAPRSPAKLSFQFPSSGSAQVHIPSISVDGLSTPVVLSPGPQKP
Method in brief: as §1

GABPA = target: T3, GABPA (Homo sapiens, UniProt Q06546 1-454); conditions: protein: recombinant; tags: N-terminal GST; dsDNA, one strand shown
T3 sequence: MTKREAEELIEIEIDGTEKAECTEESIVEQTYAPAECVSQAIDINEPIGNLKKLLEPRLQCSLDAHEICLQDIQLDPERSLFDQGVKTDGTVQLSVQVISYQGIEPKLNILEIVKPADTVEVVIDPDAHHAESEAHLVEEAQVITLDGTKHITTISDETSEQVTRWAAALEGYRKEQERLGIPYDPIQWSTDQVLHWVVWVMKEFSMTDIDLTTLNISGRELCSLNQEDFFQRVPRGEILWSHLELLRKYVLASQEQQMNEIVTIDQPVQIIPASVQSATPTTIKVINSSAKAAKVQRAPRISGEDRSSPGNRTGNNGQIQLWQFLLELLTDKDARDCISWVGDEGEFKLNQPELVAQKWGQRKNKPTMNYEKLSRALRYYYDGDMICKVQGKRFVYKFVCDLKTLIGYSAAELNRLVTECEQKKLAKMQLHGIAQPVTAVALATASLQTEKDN
Method in brief: as §1

ERG = target: T4, ERG (Homo sapiens, UniProt P11308 1-479); conditions: protein: recombinant; tags: N-terminal GST; dsDNA, one strand shown
T4 sequence: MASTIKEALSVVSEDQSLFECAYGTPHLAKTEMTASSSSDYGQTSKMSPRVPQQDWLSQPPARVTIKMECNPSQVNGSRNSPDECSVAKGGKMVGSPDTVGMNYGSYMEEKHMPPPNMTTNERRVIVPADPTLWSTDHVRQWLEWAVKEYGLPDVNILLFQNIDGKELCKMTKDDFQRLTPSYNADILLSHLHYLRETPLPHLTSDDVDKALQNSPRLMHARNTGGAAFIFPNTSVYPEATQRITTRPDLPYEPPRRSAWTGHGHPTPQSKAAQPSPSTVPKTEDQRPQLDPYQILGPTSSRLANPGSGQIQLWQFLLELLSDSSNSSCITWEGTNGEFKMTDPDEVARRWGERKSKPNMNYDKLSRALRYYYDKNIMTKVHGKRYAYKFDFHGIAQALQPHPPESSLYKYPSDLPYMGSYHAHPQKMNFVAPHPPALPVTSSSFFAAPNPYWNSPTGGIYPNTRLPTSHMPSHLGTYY
Method in brief: as §1

ELF1 = ELF1 (Homo sapiens, UniProt P32519 1-619); conditions: protein: recombinant; tags: N-terminal GST; dsDNA, one strand shown
Method in brief: as §1

EHF = target: T5, EHF (Homo sapiens, UniProt Q9NZC4 1-300); conditions: protein: recombinant; tags: N-terminal GST; dsDNA, one strand shown
T5 sequence: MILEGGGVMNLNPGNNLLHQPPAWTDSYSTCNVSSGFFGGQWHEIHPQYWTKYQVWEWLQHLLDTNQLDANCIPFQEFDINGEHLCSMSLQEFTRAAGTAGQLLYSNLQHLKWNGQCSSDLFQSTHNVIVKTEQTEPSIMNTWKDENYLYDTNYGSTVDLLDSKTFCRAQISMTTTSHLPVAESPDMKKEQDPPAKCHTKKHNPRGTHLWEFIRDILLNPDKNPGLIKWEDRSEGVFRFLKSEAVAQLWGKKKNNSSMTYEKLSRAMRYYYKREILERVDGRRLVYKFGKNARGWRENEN
Method in brief: as §1

SPI1 = SPI1 (Homo sapiens, UniProt P17947 1-270); conditions: protein: recombinant; tags: N-terminal GST; dsDNA, one strand shown
Method in brief: as §1

SPIB = SPIB (Homo sapiens, UniProt Q01892 1-262); conditions: protein: recombinant; tags: N-terminal GST; dsDNA, one strand shown
Method in brief: as §1

ELK3 = target: T6, ELK3 (Homo sapiens, UniProt P41970 1-407); conditions: protein: recombinant; tags: N-terminal GST; dsDNA, one strand shown
T6 sequence: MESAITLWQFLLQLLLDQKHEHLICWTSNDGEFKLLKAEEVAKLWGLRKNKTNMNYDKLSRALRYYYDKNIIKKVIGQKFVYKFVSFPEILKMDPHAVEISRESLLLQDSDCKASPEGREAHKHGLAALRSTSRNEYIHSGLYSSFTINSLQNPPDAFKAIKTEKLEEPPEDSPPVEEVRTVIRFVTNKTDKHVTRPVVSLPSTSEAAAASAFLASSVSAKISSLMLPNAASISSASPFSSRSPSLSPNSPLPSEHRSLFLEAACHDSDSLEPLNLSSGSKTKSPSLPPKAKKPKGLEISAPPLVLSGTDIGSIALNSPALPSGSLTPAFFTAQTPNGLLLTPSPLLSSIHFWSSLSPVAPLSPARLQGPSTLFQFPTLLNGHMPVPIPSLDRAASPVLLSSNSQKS
Method in brief: as §1

FEV = target: T7, FEV (Homo sapiens, UniProt Q99581 1-238); conditions: protein: recombinant; tags: N-terminal GST; dsDNA, one strand shown
T7 sequence: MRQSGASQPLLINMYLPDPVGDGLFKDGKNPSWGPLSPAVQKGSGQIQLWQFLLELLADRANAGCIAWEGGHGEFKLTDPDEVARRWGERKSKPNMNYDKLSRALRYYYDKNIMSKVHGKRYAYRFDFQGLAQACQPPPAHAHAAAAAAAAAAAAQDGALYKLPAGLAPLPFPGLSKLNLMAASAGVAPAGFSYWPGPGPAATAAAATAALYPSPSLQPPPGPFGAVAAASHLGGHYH
Method in brief: as §1

ETV5 = ETV5 (Homo sapiens, UniProt P41161 1-510); conditions: protein: recombinant; tags: N-terminal GST; dsDNA, one strand shown
Method in brief: as §1

HSF1 = HSF1 (Homo sapiens, UniProt Q00613 1-529); conditions: protein: recombinant; tags: N-terminal GST; chain copies: 3; dsDNA, one strand shown
Method in brief: as §1

SPIC = target: T8, SPIC (Homo sapiens, UniProt Q8N5J4 1-248); conditions: protein: recombinant; tags: N-terminal GST; dsDNA, one strand shown
T8 sequence: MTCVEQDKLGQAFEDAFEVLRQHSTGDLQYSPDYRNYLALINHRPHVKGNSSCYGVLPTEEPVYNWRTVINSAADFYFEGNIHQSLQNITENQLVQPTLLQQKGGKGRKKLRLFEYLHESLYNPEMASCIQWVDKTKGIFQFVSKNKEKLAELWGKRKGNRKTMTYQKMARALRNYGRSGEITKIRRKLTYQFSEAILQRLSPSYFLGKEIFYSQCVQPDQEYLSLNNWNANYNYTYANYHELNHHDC
Method in brief: as §1

ELF4 = ELF4 (Homo sapiens, UniProt Q99607 1-663); conditions: protein: recombinant; tags: N-terminal GST; dsDNA, one strand shown
Method in brief: as §1

ELK4 = target: T9, ELK4 (Homo sapiens, UniProt P28324-2 1-405); conditions: protein: recombinant; tags: N-terminal GST; dsDNA, one strand shown
T9 sequence: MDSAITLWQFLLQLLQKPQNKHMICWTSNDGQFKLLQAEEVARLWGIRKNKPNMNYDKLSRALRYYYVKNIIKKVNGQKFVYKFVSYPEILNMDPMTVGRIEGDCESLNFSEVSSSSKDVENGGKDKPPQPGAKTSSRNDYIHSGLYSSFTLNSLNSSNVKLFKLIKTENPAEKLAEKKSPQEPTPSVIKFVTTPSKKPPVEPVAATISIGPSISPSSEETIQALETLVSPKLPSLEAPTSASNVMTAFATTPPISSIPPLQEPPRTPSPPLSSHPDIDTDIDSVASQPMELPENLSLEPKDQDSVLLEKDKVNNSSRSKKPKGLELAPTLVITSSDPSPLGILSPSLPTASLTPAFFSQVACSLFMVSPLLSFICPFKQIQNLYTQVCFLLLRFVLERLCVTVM
Method in brief: as §1

ETV2 = target: T10, ETV2 (Homo sapiens, UniProt O00321 1-342); conditions: protein: recombinant; tags: N-terminal GST; dsDNA, one strand shown
T10 sequence: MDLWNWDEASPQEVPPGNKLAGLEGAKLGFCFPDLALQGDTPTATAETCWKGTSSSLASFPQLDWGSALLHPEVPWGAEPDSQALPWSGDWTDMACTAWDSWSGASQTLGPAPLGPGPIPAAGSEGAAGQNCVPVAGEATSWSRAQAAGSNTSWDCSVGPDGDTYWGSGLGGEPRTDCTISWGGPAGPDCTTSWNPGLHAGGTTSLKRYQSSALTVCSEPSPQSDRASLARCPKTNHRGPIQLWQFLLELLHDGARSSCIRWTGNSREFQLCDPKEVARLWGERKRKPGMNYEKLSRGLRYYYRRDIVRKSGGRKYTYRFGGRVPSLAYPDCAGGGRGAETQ
Method in brief: as §1

ELF3 = target: T11, ELF3 (Homo sapiens, UniProt P78545 1-371); conditions: protein: recombinant; tags: N-terminal GST; dsDNA, one strand shown
T11 sequence: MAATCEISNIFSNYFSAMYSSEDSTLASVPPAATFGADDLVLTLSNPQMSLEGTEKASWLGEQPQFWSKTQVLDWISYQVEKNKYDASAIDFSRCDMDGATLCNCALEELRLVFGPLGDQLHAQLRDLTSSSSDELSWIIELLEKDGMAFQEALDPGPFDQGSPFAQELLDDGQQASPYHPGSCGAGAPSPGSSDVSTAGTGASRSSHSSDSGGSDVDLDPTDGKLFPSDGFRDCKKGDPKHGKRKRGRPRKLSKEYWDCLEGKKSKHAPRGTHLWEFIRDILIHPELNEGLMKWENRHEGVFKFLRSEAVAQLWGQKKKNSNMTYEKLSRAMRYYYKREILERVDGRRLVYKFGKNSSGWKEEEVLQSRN
Method in brief: as §1

CRX = CRX (Homo sapiens, UniProt O43186 1-299); conditions: protein: recombinant; tags: N-terminal GST; dsDNA, one strand shown
Method in brief: as §1

ETV1 = ETV1 (Homo sapiens, UniProt P50549 1-477); conditions: protein: recombinant; tags: N-terminal GST; dsDNA, one strand shown
Method in brief: as §1

Chain of SPIB (Q01892 whole entry): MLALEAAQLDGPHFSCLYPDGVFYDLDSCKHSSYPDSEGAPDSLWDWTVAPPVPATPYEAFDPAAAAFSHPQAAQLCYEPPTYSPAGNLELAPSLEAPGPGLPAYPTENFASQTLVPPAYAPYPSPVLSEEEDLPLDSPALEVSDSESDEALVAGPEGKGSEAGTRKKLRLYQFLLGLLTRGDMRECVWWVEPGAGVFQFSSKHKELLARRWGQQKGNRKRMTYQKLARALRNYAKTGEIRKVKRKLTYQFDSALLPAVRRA
Chain of ELF4 (Q99607 whole entry): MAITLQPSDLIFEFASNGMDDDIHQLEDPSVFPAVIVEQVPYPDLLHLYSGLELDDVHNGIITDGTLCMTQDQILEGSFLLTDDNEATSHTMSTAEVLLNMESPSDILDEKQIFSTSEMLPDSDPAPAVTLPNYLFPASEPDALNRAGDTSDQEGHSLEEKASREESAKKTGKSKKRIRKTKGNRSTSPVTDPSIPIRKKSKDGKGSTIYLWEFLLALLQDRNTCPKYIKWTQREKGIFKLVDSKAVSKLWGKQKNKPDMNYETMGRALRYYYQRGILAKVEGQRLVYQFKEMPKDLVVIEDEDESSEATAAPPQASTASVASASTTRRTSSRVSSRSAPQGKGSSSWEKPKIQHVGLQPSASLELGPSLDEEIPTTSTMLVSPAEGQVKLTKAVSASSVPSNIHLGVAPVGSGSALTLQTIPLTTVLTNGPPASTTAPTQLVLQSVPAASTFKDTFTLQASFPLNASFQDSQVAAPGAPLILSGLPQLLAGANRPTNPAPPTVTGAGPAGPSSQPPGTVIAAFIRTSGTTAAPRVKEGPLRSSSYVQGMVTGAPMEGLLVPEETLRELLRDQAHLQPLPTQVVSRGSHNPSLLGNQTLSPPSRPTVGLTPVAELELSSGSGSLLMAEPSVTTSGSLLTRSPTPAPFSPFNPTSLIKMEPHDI
Chain of CRX (O43186 whole entry): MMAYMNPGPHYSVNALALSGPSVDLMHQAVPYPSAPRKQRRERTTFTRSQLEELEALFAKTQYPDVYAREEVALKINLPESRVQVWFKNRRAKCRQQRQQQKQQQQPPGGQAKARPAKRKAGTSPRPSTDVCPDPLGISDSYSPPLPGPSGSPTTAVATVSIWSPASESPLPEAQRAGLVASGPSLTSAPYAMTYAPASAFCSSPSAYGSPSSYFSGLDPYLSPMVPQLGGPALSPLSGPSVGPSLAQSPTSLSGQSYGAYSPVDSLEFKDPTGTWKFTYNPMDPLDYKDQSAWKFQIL
Chain of ELF1 (P32519 whole entry): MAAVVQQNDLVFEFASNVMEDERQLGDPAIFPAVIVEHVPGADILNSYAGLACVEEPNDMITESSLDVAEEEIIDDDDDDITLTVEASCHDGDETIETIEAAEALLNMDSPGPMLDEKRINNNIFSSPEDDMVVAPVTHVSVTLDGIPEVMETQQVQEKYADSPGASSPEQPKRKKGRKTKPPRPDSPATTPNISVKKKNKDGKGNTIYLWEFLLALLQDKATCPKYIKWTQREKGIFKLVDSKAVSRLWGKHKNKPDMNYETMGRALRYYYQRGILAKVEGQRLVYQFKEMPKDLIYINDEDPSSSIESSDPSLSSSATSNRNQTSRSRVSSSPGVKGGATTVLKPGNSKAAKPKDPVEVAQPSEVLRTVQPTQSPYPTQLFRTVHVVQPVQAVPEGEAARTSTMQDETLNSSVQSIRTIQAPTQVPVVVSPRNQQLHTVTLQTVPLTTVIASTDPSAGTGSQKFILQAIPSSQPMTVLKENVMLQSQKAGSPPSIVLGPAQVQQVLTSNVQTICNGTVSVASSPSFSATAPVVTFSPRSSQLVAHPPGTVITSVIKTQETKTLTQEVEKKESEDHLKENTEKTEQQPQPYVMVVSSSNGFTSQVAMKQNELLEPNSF
Chain of ETV1 (P50549 whole entry): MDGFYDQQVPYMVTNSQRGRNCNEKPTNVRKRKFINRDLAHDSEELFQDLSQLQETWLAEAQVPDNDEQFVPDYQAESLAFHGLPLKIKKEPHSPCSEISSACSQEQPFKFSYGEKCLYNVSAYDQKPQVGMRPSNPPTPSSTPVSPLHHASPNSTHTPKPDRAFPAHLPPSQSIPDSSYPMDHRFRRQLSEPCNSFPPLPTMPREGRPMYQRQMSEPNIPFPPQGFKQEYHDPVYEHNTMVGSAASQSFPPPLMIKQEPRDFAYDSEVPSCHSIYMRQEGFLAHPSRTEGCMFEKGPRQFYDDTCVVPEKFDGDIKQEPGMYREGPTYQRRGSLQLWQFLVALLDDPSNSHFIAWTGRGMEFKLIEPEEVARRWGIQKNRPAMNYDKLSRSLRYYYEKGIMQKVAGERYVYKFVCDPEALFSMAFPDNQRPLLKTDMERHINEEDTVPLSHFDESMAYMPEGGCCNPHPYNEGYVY
Chain of ETV5 (P41161 whole entry): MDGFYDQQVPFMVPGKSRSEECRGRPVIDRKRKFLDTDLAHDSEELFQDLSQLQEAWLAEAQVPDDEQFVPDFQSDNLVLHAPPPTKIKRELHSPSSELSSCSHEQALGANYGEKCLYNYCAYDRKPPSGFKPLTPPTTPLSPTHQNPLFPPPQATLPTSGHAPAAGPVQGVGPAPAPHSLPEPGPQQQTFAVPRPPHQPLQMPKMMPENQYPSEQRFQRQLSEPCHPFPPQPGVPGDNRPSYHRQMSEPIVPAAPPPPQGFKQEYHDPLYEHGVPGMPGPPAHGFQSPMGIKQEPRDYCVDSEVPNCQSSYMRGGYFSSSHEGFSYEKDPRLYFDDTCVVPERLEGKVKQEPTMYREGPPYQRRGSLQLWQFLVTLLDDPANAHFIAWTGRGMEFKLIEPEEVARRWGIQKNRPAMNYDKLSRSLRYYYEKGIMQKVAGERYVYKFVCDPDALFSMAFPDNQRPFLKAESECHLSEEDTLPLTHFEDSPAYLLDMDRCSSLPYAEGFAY
Chain of HSF1 (Q00613 whole entry): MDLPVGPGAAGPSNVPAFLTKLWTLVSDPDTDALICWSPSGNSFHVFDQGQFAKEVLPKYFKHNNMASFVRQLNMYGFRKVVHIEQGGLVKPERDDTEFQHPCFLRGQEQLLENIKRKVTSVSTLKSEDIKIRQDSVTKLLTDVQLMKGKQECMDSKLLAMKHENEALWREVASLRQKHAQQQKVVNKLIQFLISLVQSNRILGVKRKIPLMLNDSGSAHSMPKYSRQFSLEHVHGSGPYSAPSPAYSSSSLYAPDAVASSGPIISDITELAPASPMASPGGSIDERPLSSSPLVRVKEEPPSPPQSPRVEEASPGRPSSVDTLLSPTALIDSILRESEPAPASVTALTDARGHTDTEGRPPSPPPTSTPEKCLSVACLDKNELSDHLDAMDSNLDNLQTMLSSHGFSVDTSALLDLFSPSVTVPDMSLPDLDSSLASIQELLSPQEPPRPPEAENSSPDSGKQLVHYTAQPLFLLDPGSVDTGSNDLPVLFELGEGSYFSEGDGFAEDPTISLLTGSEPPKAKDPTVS

## TTAGCA
FLI1
  binding signal: 1.21 fold enrichment (6-mer frequency, TF over GST control)
ELK1
  binding signal: 1.19 fold enrichment (6-mer frequency, TF over GST control)
GABPA
  binding signal: 1.16 fold enrichment (6-mer frequency, TF over GST control)
ERG
  binding signal: 1.3 fold enrichment (6-mer frequency, TF over GST control)
ELF1
  binding signal: 1.18 fold enrichment (6-mer frequency, TF over GST control)
EHF
  binding signal: 1.21 fold enrichment (6-mer frequency, TF over GST control)
SPI1
  binding signal: 1.15 fold enrichment (6-mer frequency, TF over GST control)
SPIB
  binding signal: 1.15 fold enrichment (6-mer frequency, TF over GST control)
ELK3
  binding signal: 1.17 fold enrichment (6-mer frequency, TF over GST control)
FEV
  binding signal: 1.23 fold enrichment (6-mer frequency, TF over GST control)
ETV5
  binding signal: 1.15 fold enrichment (6-mer frequency, TF over GST control)
HSF1
  binding signal: 1.7 fold enrichment (6-mer frequency, TF over GST control)
SPIC
  binding signal: 1.22 fold enrichment (6-mer frequency, TF over GST control)
ELF4
  binding signal: 1.33 fold enrichment (6-mer frequency, TF over GST control)
ELK4
  binding signal: 1.33 fold enrichment (6-mer frequency, TF over GST control)
ETV2
  binding signal: 1.27 fold enrichment (6-mer frequency, TF over GST control)
ELF3
  binding signal: 1.3 fold enrichment (6-mer frequency, TF over GST control)
CRX
  binding signal: 2.38 fold enrichment (6-mer frequency, TF over GST control)
ETV1
  binding signal: 1.32 fold enrichment (6-mer frequency, TF over GST control)
